Inhibition data for 18 compounds are collected here from PubChem BioAssay.

Calls of active or inactive are those of the source. No rule for the calls is given here.

In this experiment the target is Lethal factor (Bacillus anthracis) (UniProt P15917). Nature of the experiment: Lethal factor protease inhibitors, Bacillus anthracis, multiplex microsphere cleavage assay, validation set (AID 588461). Particulars: flow cytometry, at 10 µM, active compounds read high. A general note: Flow cytometry measures light scatter and fluorescence of single cells or particles in a stream.
Lethal factor (Bacillus anthracis), sequence (P15917 whole entry, looked up): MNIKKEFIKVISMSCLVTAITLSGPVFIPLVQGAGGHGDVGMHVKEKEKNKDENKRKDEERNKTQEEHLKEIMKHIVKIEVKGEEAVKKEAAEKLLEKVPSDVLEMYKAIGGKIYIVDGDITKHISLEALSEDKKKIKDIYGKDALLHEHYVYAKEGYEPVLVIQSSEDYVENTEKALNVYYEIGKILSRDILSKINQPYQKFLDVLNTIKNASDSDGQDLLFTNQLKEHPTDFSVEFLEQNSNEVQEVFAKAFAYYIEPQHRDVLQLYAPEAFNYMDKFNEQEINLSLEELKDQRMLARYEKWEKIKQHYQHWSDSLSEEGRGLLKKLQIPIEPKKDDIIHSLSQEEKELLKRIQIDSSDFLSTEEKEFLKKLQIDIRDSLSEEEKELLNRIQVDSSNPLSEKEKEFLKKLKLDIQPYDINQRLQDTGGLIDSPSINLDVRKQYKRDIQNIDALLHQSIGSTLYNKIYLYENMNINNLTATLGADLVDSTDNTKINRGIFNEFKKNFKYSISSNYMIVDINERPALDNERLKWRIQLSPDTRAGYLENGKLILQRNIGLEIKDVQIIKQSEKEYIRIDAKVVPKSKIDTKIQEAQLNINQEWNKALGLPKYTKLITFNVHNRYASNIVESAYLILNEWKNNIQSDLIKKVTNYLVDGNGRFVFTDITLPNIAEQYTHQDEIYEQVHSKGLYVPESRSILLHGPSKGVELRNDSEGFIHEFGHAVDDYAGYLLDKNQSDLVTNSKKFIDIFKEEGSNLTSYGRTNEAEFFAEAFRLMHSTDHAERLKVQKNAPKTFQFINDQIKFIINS
In the case of `CCNC(=O)c1c(N)sc2c1CCCCC2`, the inhibition (commonly the drop in the measured response relative to a control, in per cent) is -5.1% (inactive).
Turning to `COc1cccc(CC(=O)NCC2COc3ccccc3O2)c1OC` (stereo not drawn), the inhibition was 0.6% (inactive).
Turning to `COc1cc(OC)cc(C(=O)N[C@@H](CCSC)c2nc3ccccc3[nH]2)c1`, the inhibition was -0.7% (inactive).
Consider `COc1ccc(CCN=C(N)C(C)c2ccccc2)cc1OC` (stereo not drawn), for which the inhibition is 6.6% (inactive).
Turning to `CN(C)CCC=C1c2ccccc2CCc2ccccc21`, the inhibition is 0.7% (inactive).
Take `COc1cc(/C=C/C(=O)O)cc(S(=O)(=O)NCCCO)c1OC`: the inhibition is 2.3% (inactive).
The same measure for `C=CCC1(Cl)C(=O)C(Cl)=C(N2CCOCC2)C1(OC)OC` (stereo not drawn): 0% (inactive); for `COc1cc(C(=O)Nc2cccc(-c3nnc(-c4ccco4)o3)c2)ccc1OC(C)=O`: 0.6% (inactive); for `OC(CCCN1CCCCC1)(c1ccccc1)c1ccccc1`: 7.6% (inactive).
In the case of `Cn1c(=O)[nH]c(=O)c2c1nc(Br)n2CCCO`, the inhibition was -5.7% (inactive).
The same measure for `COc1cc2oc(-c3ccc(O)cc3)cc(=O)c2c(OC)c1O`: -2.3% (inactive); for `COc1ccc(S(N)(=O)=O)cc1C(N)=O`: -0.3% (inactive).
As for `COc1ccc(C2C3=C(CC(C)(C)CC3=O)N(C)C3=C2C(=O)CC(C)(C)C3)cc1`, the inhibition is -5.6% (inactive).
The value for `CN(C)CCC(c1ccccc1)c1ccccn1` (stereo not drawn) was 2.6% (inactive).
With `COCCn1c(/C=C/c2ccccc2)nc2ccccc21`, the inhibition is -3.4% (inactive).
The same measure for `Cc1cccc(CN2CCN(C(c3ccccc3)c3ccc(Cl)cc3)CC2)c1` (stereo not drawn): -9.2% (inactive).
With `COC(=O)c1[nH]c(=O)c2ccccc2c1O`, the inhibition was -1.7% (inactive).
Regarding `Cn1c(=O)[nH]c(=O)c2c1nc(NCc1ccco1)n2CCCc1ccccc1`, the inhibition is 0.5% (inactive).
